Bioassay records from PubChem BioAssay.
This is a sample that favours compounds with a hit; in the whole collection about 5.9% have one here.
TrxR1 substrate: rat thioredoxin reductase 1 substrate activity. Potency, µM (series often up to 114 µM), inactives show top-dose activity change, negative = substrate turnover. hit rate 0.01% among 390,000. purified TrxR1 substrate turnover, NADPH consumption readout; also: potency is read from the fitted curve at half-maximal effect; nearly all actives have a fitted effect of over 50% in size
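Rat TrxR1, dispensed at 90 nM, was prereduced with 400 uM NADPH (final) for 5 min at ~22 deg C, then incubated with compound 15 min before 400 uM selenite. A first-read NADPH fluorescence drop versus no-compound background flagged substrates.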
Gal4-VP16 FLuc: Gal4-VP16 reporter inhibition counter-screen; Drosophila S2 Gal4-VP16 UAS-luciferase, luminescence, 20 h; Potency, µM (series often up to 53.6 µM), without a hit: top-dose activity, negative = inhibition, actives largely listed as inhibitors; hit rate 3.5% among 310,000; AID 2546;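 also: Gal4-VP16 expression switched on by copper sulfate through the metallothionein promoter; potency is read from the fitted curve at half-maximal effect; nearly all actives have a fitted effect of over 50% in size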
GALK inh: inhibitors of human galactokinase. P51570. hit rate 0.007% among 270,000. Potency, µM (titrated, usually from 57.5 µM), for inactives: at the highest dose activity change, negative = inhibition, hits mostly inhibitors. Purified GALK, Kinase-Glo residual ATP luminescence; also: potency is read from the fitted curve at half-maximal effect
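Compounds were pin-transferred into ATP buffer (35 uM final), then GALK plus galactose (5 nM, 100 uM final) was added. After 1 h at room temperature, Kinase-Glo Plus was added and luminescence read after 10 min.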
Coupling enz: coupling enzyme interference in Giardia aldolase counter-screen. coupling enzyme system counterscreen, AmpLite Red fluorescence. AID 2472. hit rate 0.67% among 290,000. activity change, negative = inhibition, % at 58.2 µM, hits read low; in the data active = activity change below about -30%
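First, compound is pin-transferred into glyceraldehyde-3-phosphate coupling-enzyme reagent at 57.5 uM final and held 10 min at RT. Next, substrate, coupling system and AmpLite Red are added. After 20 min RT, fluorescence (525/598 nm) is read.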
RORgamma inh: ROR gamma (mouse) transcription inhibition | Potency, µM (titrated, usually from 53.6 µM), for inactives: at the highest dose activity change, negative = inhibition, most hits filed as inhibitors | P51450 | hit rate 5.4% among 310,000 | Drosophila S2 Gal4-RORgamma UAS-luciferase reporter, 20 h; also: potency is read from the fitted curve at half-maximal effect; nearly all actives have a fitted effect of over 60% in size
Target sequence (P51450 whole entry, looked up, the tested form may be a part): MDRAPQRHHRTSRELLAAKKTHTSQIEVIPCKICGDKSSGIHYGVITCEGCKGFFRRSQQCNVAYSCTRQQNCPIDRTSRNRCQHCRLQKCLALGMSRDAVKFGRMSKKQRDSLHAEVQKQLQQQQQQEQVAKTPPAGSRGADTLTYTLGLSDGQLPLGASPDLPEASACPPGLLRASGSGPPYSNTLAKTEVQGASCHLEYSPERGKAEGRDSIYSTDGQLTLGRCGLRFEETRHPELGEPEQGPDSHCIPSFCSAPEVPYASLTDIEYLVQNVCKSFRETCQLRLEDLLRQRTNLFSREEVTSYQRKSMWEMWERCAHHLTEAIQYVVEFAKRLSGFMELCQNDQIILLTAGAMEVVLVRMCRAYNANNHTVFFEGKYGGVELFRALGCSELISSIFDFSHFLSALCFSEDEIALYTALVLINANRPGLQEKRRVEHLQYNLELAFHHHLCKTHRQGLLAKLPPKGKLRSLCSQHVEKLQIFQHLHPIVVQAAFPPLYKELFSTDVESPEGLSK
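Using a luciferase readout, inhibitors were identified by reduced reporter activity in Drosophila cells coexpressing a copper-inducible Gal4–ROR gamma fusion and UAS-driven Photinus luciferase, incubated 20 hr after 700 uM copper sulfate.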
rTrxR1 inhibitor: inhibitors of rat thioredoxin reductase 1 | recombinant rTrxR1, NADPH fluorescence consumption, selenite substrate | Potency, µM (top dose mostly 114 µM), without a hit: at the highest dose activity change, negative = inhibition, hits mostly inhibitors | hit rate 1% among 390,000; also: potency is read from the fitted curve at half-maximal effect; nearly all actives have a fitted effect of over 65% in size
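Rat TrxR1 (90 nM in the dispensed reagent) was pre-reduced with 400 uM NADPH for 5 min at room temperature, then incubated with compound for 15 min. After 400 uM selenite was added, NADPH fluorescence (Ex 340/Em 450 nm) was followed for 8 min.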
Starred values were filed as active, the others as inactive; ? = inconclusive; . = no result shown; [ ] = dose if it differs, or a comment. Unless noted, calls follow the shape of the dose curve; as a rule, active = well fitted curve in the direction sought with a large enough effect; inconclusive = small, poorly fitted or top-dose-only effect, or another doubt; inactive = no such curve, though single readings can be large; an effect the other way counts as inactive or inconclusive. % is scaled to controls: 0 for no effect and ±100 for the full control effect.

SMILES	TrxR1 substrate	Gal4-VP16 FLuc	GALK inh	Coupling enz	RORgamma inh	rTrxR1 inhibitor
COC(=O)[C@@]1(Cc2ccc(OC)cc2)[C@H]2c3cc(C(=O)N(C)C)n(Cc4cccc5ccccc45)c3C[C@H]2CN1C(=O)c1ccccc1	.	0%	.	1	18%	.
CCOc1ccc(C(NC(C)=O)c2cc(Cl)c3cccnc3c2O)cc1 (configuration not stated)	-6%	.	.	.	.	22%[0.0914 µM]
COC(=O)CSc1nc(C)c(C(C)=O)cc1C#N	13%[57.1 µM]	21%	2%	2	-40%	20%[57.1 µM]
CCC1CCCCN1CCn1c(=S)[nH]c2cc(OC)c(OC)cc2c1=O (configuration not stated)	-3%	-14%	-1%	-3	10µM*	-6%
COc1ccc(CC(=O)O/N=C(\N)c2cccc([N+](=O)[O-])c2)cc1	-5%	-16%	0%	1	?	16%
Cc1ccc(NC(=O)c2c(NC(=O)Cc3ccccc3)sc3c2CCC3)cc1	21%	.	.	.	.	-26%
COc1cccc(C(=O)NC(=S)Nc2ccc3oc(=O)ccc3c2)c1	-5%	?	-1%	5	?	?
O=C(Nc1nnc(SCC(=O)N2CCCc3ccccc32)s1)c1ccccc1	7%[57.1 µM]	?	0%	7	6.3µM*	-34%
Cc1cc(SCn2nnc3ccccc3c2=O)nc2ccccc12	-10%	-4%	0%	0	17%[10 µM]	-4%
CCCCN(CC)Cc1ccc(CNC(=S)Nc2ccc(C)cc2Cl)o1	1%	-27%	3%	-3	16µM*	?
Cc1ccnc(NC(=O)c2sc3ccccc3c2Cl)c1	8%	1.4µM*	0%	5	0.28µM*	2%
COc1ccccc1CN(Cc1nc2ccccc2c(=O)[nH]1)C(=O)Nc1ccccc1C	6%[57.1 µM]	?	-2%	0	10µM*	29%[57.1 µM]
Cc1cc(=O)n2[nH]c(C(F)(F)F)c(-c3ccccc3)c2n1	63%	-13%	0%	4	-26%	30%
CCCCCOc1ccc(Br)cc1CSC(=N)N	-4%	7.1µM*	0%	-4	-75%	0%
CCCCCCn1c(SCCCC)nc2c1c(=O)[nH]c(=O)n2C	-10%[57.1 µM]	.	-6%	-2	-6%[0.365 µM]	10%
O=C(N/N=C/c1ccsc1)c1cc(-c2cccs2)nc2ccccc12	6%	4.5µM*	2%	0	4µM*	4%
CN1CC(=O)NC1=NC(=O)c1ccc(Cl)c(S(=O)(=O)N2CCCCCC2)c1	-9%	16µM*	1%	2	3.5µM*	-3%
COC(=O)C1=CO[C@@H](C)[C@@H]2CN3CCc4c([nH]c5ccccc45)[C@@H]3C[C@H]12	.	-12%	.	-31*	18%	.
CC(Oc1cccc(Cl)c1)C(=O)Nc1ccncc1 (configuration not stated)	-5%	13µM*	8%	4	?	23%
COc1cccc(/C=N/Nc2nc3ccccc3[nH]2)c1OC	-9%[57.1 µM]	?	2%	2	?	-1%[57.1 µM]
COc1ccc(S(=O)(=O)Nc2cc(C(C)C)c(O)cc2C)cc1	10%[57.1 µM]	?	-5%	4	16µM*	39%[57.1 µM]
CC(=O)O[C@H]1C(=O)[C@@]2(C)C([C@H](OC(=O)c3ccccc3)[C@]3(O)C[C@H](OC(=O)[C@H](O)[C@@H](NC(=O)c4ccccc4)c4ccccc4)C(C)=C1C3(C)C)[C@]1(OC(C)=O)CO[C@@H]1C[C@H]2O (some centres not stated)	-17%	20µM*	.	-5	?	-13%
CCOC(=O)c1cnc2c(OC)cccc2c1Nc1ccc2c(c1)OCCO2	-10%	18µM*	0%	-8	16µM*	-12%
Cc1ccc(-c2nc(CS(=O)CC(=O)NCc3ccc(F)cc3)c(C)o2)cc1 (configuration not stated)	3%	2%	-1%	.	11µM*	14%
COc1ccc2cc3cc(C(=O)NCCCN4CCC(C)CC4)oc3nc2c1	700%	8%	0%	.	-2%	50µM*
SMILES	TrxR1 substrate	Gal4-VP16 FLuc	GALK inh	Coupling enz	RORgamma inh	rTrxR1 inhibitor
Cc1cccc(-n2c(CCc3ccccc3)nnc2SCC(=O)c2ccccc2)c1	-5%	11µM*	.	-1	?	-10%
CCOC(=O)C1CCN(C(=O)c2ccccc2NS(=O)(=O)c2ccc(F)c(F)c2)CC1	6%[57.1 µM]	-1%	0%	1	1%	5%[57.1 µM]
Cc1ccc(C)c(NC(=O)CCC(=O)N/N=C/c2cccnc2)c1	-2%	-7%	4%	.	-2%	16%
O=C(COC(=O)c1cccnc1Cl)NCCc1ccccc1	-1%	.	.	.	.	15%
O=C(NCc1ccccn1)C1CN(S(=O)(=O)c2ccccc2)CCN1S(=O)(=O)c1ccccc1 (configuration not stated)	3%[57.1 µM]	-7%	2%	1	11µM*	7%[57.1 µM]
CCCCNC(=O)N1CCCC(C(=O)c2cc(C)c(OC)c(C)c2)C1 (configuration not stated)	8%[57.1 µM]	-1%	-6%	0	5%	37%[57.1 µM]
O=C(c1cccc(Cl)c1)N1CCN(Cc2ccc3c(c2)OCO3)CC1	4%	5%	3%	-3	-5%	5%
O=C(Cn1nc(C(=O)O)c2ccccc2c1=O)NCCC1=CCCCC1	-2%	.	-3%	-1	0%[0.365 µM]	4%
COC(=O)c1cn(C(=O)c2ccccc2F)nc1N	-3%	-6%	0%	0	38%	17%
CCc1ccc(NC(=O)Cn2nnc(-c3ccccc3N)n2)cc1	0%	.	.	.	.	7%
O=c1oc2c3c(ccc2c2ccccc12)OCN(Cc1ccc(Cl)cc1)C3	12%	.	.	.	.	31%
COc1cccc(NC(=S)N/N=C2/CCCCc3ccccc32)c1	5%	5µM*	-5%	1	3.5µM*	11%
O=C(N/N=C/c1ccsc1)c1cc(-c2ccncc2)nc2ccccc12	-3%	-13%	.	0	11µM*	-3%
Cc1ccccc1Cn1c(CN2CCc3ccccc3C2)nc2c1c(=O)n(C)c(=O)n2C	11%[57.1 µM]	-13%	-3%	-13	-1%	-35%[57.1 µM]
NC(=S)N=Nc1c(O)n(CCCl)c2ccc(Br)cc12	6%	3.5µM*	-3%	0	0.79µM*	20%
Cc1ccc(/C=C2/CCc3c([nH]c4ccccc34)C2=O)cc1	-5%	?	-4%	-1	?	-6%
CC1=NN(c2nc(-c3ccc(C)cc3)cs2)C(=O)C1N=Nc1ccccc1O (configuration not stated)	4%[57.1 µM]	3%	4%	1	3%	19%[57.1 µM]
CCOC(=O)CSc1nnc(NC(=O)c2ccc3c(c2)OCO3)s1	7%	16µM*	-1%	.	11µM*	12%
CCOc1cc(C=C(C#N)C#N)ccc1Oc1ccc([N+](=O)[O-])cn1	-8%	7%	-7%	-7	12%	10µM*
CCOc1ccccc1C(=O)Nc1ccc(S(=O)(=O)N(Cc2ccccc2)c2ccccc2)cc1	7%	.	.	.	.	44%
N#Cc1ccc(-c2cccnc2)nc1SCC(=O)Nc1sc2c(c1C#N)CCC2	-4%	?	1%	1	13µM*	?
